{"source": "the supplement of paper PMC9942566", "note": "± gives the standard deviation of the averaged measurements."}
{"test_system": "Serratia marcescens K904 PosmB-luxCDABE reporter (pMQ747)", "assay": "PosmB-lux reporter fold induction (RLU/OD600 relative to no-compound control), highest over Biolog concentrations; higher = stronger Rcs reporter activation", "conditions": "wild type K904; 4 h", "protocol": "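Serratia marcescens K904 (wild type) or its isogenic ΔrcsB mutant, carrying the Rcs-dependent PosmB-luxCDABE reporter plasmid pMQ747, was grown in LB at OD600 0.1 in Biolog Phenotype MicroArray plates PM11-20 for 4 h at 30-32°C. Each compound is present at 3-4 proprietary concentrations (not stated); per the Fig. S1 legend the value given is the highest fold over those wells. Three independent trials.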"}
{"compound": "Nc1ccn(C2OC(CO)C(O)C2O)c(=O)n1", "note": "[Cytosine-1-beta-D-arabino-furanoside] (Biolog plate: PM13, well positions: E1-4)", "PosmB-lux reporter fold induction": "1.5 ± 0.15"}
{"compound": "Cc1onc(-c2ccccc2)c1C(=O)N[C@@H]1C(=O)N2[C@@H]1SC(C)(C)[C@@H]2C(=O)O", "note": "[Oxacillin] (Biolog plate: PM12, well positions: B1-4)", "PosmB-lux reporter fold induction": "2.16 ± 0.46"}
{"compound": "Cc1cc(N)c2ccccc2[n+]1CCCCCCCCCC[n+]1c(C)cc(N)c2ccccc21", "note": "[Dequalinium chloride] (Biolog plate: PM13, well positions: A5-8)", "PosmB-lux reporter fold induction": "1.23 ± 0.086"}
{"compound": "O=c1c(O)c(-c2cc(O)c(O)c(O)c2)oc2cc(O)cc(O)c12", "note": "[myricetin] (Biolog plate: PM18, well positions: G9-12)", "PosmB-lux reporter fold induction": "1.05 ± 0.13"}
{"compound": "Nc1ccc(S(N)(=O)=O)cc1", "note": "[sulfanilamide] (Biolog plate: PM16, well positions: B5-8)", "PosmB-lux reporter fold induction": "0.986 ± 0.29"}
{"compound": "Cc1ncc([N+](=O)[O-])n1CC(O)CCl", "note": "(stereo not given) [ornidazole] (Biolog plate: PM20, well positions: C9-12)", "PosmB-lux reporter fold induction": "1.61 ± 0.055"}
{"compound": "NCC[C@H](O)C(=O)N[C@@H]1C[C@H](N)[C@@H](O[C@H]2O[C@H](CN)[C@@H](O)[C@H](O)[C@H]2O)[C@H](O)[C@H]1O[C@H]1O[C@H](CO)[C@@H](O)[C@H](N)[C@H]1O", "note": "[Amikacin] (Biolog plate: PM11, well positions: A2-4)", "PosmB-lux reporter fold induction": "1.4 ± 0.2"}
{"compound": "NC(CO)C(=O)NNCc1ccc(O)c(O)c1O", "note": "(stereo not given) [Benserazide] (Biolog plate: PM20, well positions: A9-12)", "PosmB-lux reporter fold induction": "1.16 ± 0.17"}
{"compound": "CCCCCCCC[N+](C)(CCCCCCCC)CCCCCCCC", "note": "[methyltrioctyl-ammonium chloride] (Biolog plate: PM19, well positions: B1-4)", "PosmB-lux reporter fold induction": "1.17 ± 0.32"}
{"compound": "N[C@H](CO)C(=O)O", "note": "[D-serine] (Biolog plate: PM17, well positions: A2-4)", "PosmB-lux reporter fold induction": "2.39 ± 1.2"}
{"compound": "NC[C@H]1O[C@H](O[C@H]2[C@H](O)[C@@H](O[C@H]3O[C@H](CO)[C@@H](O)[C@H](N)[C@H]3O)[C@H](N)C[C@@H]2N)[C@H](N)C[C@@H]1O", "note": "[Tobramycin] (Biolog plate: PM12, well positions: F1-4)", "PosmB-lux reporter fold induction": "1.6 ± 0.2"}
{"compound": "Nc1ccc(S(=O)(=O)Nc2ncccn2)cc1", "note": "[Sulfadiazine] (Biolog plate: PM12, well positions: E5-8)", "PosmB-lux reporter fold induction": "2.21 ± 0.27"}
{"compound": "CN(C)C(=O)/N=N/C(=O)N(C)C", "note": "[diamide] (Biolog plate: PM16, well positions: D5-8)", "PosmB-lux reporter fold induction": "1.26 ± 0.35"}
{"compound": "C[C@H]1c2cccc(O)c2C(=O)C2=C(O)[C@]3(O)C(=O)C(C(N)=O)=C(O)[C@@H](N(C)C)[C@@H]3[C@@H](O)[C@@H]21", "note": "[Doxycycline] (Biolog plate: PM13, well positions: C5-8)", "PosmB-lux reporter fold induction": "1.48 ± 0.11"}
{"compound": "COc1cc(NS(=O)(=O)c2ccc(N)cc2)ncn1", "note": "[sulfamono-methoxine] (Biolog plate: PM17, well positions: C9-12)", "PosmB-lux reporter fold induction": "1.35 ± 0.34"}
{"compound": "O=C(O)/C=C/c1ccccc1", "note": "[cinnamic acid] (Biolog plate: PM19, well positions: C9-12)", "PosmB-lux reporter fold induction": "9.92 ± 5.1"}
{"compound": "Oc1c(Cl)cc(Cl)c2cccnc12", "note": "[5,7-Dichloro-8-hydroxyquinoline] (Biolog plate: PM15, well positions: C1-4)", "PosmB-lux reporter fold induction": "2.24 ± 0.92"}
{"compound": "c1cnc2c(c1)ccc1cccnc12", "note": "[1,10-Phenanthroline] (Biolog plate: PM15, well positions: C9-12)", "PosmB-lux reporter fold induction": "1.36 ± 0.36"}
{"compound": "CC1=CC(=O)c2ccccc2C1=O", "note": "[Menadione] (Biolog plate: PM15, well positions: G9-12)", "PosmB-lux reporter fold induction": "3.74 ± 0.73"}
{"compound": "[Cl][Cu][Cl]", "note": "[Cupric chloride] (Biolog plate: PM13, well positions: H1-4)", "PosmB-lux reporter fold induction": "1.13 ± 0.12"}
{"compound": "Cc1ccc2c(Cl)cc(Cl)c(O)c2n1", "note": "[5,7-Dichloro-8-hydroxy-quinaldine] (Biolog plate: PM15, well positions: B9-12)", "PosmB-lux reporter fold induction": "2.01 ± 0.87"}
{"compound": "CCCCCCCCCCCC[N+](C)(C)CCCS(=O)(=O)[O-]", "note": "[lauryl sulfobetaine] (Biolog plate: PM19, well positions: G1-4)", "PosmB-lux reporter fold induction": "2.95 ± 1.1"}
{"compound": "NC[C@@H]1O[C@H](O[C@H]2[C@@H](O)[C@H](O[C@@H]3[C@@H](O)[C@H](N)C[C@H](N)[C@H]3O[C@H]3O[C@H](CO)[C@@H](O)[C@H](O)[C@H]3N)O[C@@H]2CO)[C@H](N)[C@@H](O)[C@@H]1O", "note": "[Paromomycin] (Biolog plate: PM12, well positions: C1-4)", "PosmB-lux reporter fold induction": "1.63 ± 0.1"}
{"compound": "NC(=O)NO", "note": "[Hydroxyurea] (Biolog plate: PM15, well positions: H5-8)", "PosmB-lux reporter fold induction": "13.1 ± 1.9"}
{"compound": "CC(=O)OCC1=C(C(=O)O)N2C(=O)[C@@H](NC(=O)Cc3cccs3)[C@H]2SC1", "note": "[Cephalothin] (Biolog plate: PM11, well positions: H1-4)", "PosmB-lux reporter fold induction": "1.36 ± 0.043"}
{"compound": "C[C@H]1O[C@@H](n2cc(F)c(=O)[nH]c2=O)[C@H](O)[C@@H]1O", "note": "[5-fluoro-5'-deoxyuridine] (Biolog plate: PM18, well positions: H1-4)", "PosmB-lux reporter fold induction": "1.12 ± 0.19"}
{"compound": "CCS(=O)(=O)CCn1c([N+](=O)[O-])cnc1C", "note": "[tinidazole] (Biolog plate: PM18, well positions: F5-8)", "PosmB-lux reporter fold induction": "1.53 ± 0.081"}
{"compound": "O=C(N[C@H](CO)[C@H](O)c1ccc([N+](=O)[O-])cc1)C(Cl)Cl", "note": "[Chloramphenicol] (Biolog plate: PM14, well positions: F1-4)", "PosmB-lux reporter fold induction": "2.41 ± 1.1"}
{"compound": "CO[C@H]1C[C@H](O[C@H]2[C@H](C)[C@@H](O[C@@H]3O[C@H](C)C[C@H](N(C)C)[C@H]3OC(C)=O)[C@@H](C)C[C@@]3(CO3)C(=O)[C@H](C)[C@@H](OC(C)=O)[C@@H](C)[C@@H](C)OC(=O)[C@@H]2C)O[C@@H](C)[C@@H]1OC(C)=O", "note": "[troleandomycin] (Biolog plate: PM20, well positions: H9-12)", "PosmB-lux reporter fold induction": "1.36 ± 0.24"}
{"compound": "CC(C)(C)CC(C)(C)c1ccc(OCCOCC[N+](C)(C)Cc2ccccc2)cc1", "note": "[Benzethonium chloride] (Biolog plate: PM12, well positions: E9-12)", "PosmB-lux reporter fold induction": "2.27 ± 0.38"}
{"compound": "CSc1ccc2c(c1)N(CCC1CCCCN1C)c1ccccc1S2", "note": "(stereo not given) [thioridazine] (Biolog plate: PM20, well positions: C1-4)", "PosmB-lux reporter fold induction": "0.902 ± 0.17"}
{"compound": "[Cl-].[Cs+]", "note": "[Cesium chloride] (Biolog plate: PM13, well positions: F1-4)", "PosmB-lux reporter fold induction": "1.41 ± 0.16"}
{"compound": "NCC(=O)NO", "note": "[glycine hydroxamate] (Biolog plate: PM16, well positions: H1-4)", "PosmB-lux reporter fold induction": "2.05 ± 0.2"}
{"compound": "CC1(C)S[C@@H]2[C@H](NC(=O)C(C(=O)O)c3ccccc3)C(=O)N2[C@H]1C(=O)O", "note": "(stereo not given in full) [Carbenicillin] (Biolog plate: PM14, well positions: G5-8)", "PosmB-lux reporter fold induction": "42 ± 28"}
{"compound": "Nc1ccc2cc3ccc(N)cc3nc2c1", "note": "[proflavine] (Biolog plate: PM20, well positions: D1-4)", "PosmB-lux reporter fold induction": "1.15 ± 0.24"}
{"compound": "Oc1c(Cl)cc(Cl)c(Cl)c1Cc1c(O)c(Cl)cc(Cl)c1Cl", "note": "[hexa-chlorophene] (Biolog plate: PM20, well positions: E9-12)", "PosmB-lux reporter fold induction": "1.62 ± 0.6"}
{"compound": "CCn1cc(C(=O)O)c(=O)c2cnc(N3CCNCC3)nc21", "note": "[pipemidic acid] (Biolog plate: PM18, well positions: B5-8)", "PosmB-lux reporter fold induction": "1.46 ± 0.24"}
{"compound": "CC(CN1c2ccccc2Sc2ccccc21)N(C)C", "note": "(stereo not given) [Promethazine] (Biolog plate: PM14, well positions: H5-8)", "PosmB-lux reporter fold induction": "4.68 ± 1.8"}
{"compound": "N.N.N.N.N.N.[Cl-].[Cl-].[Cl-].[Co+3]", "note": "[hexammine cobalt (III) chloride] (Biolog plate: PM19, well positions: H1-4)", "PosmB-lux reporter fold induction": "1.64 ± 0.12"}
{"compound": "CN(C)[C@@H]1C(O)=C(C(N)=O)C(=O)[C@@]2(O)C(O)=C3C(=O)c4c(O)ccc(Cl)c4[C@@](C)(O)[C@H]3C[C@@H]12", "note": "[Chlortetracycline] (Biolog plate: PM11, well positions: A5-8)", "PosmB-lux reporter fold induction": "1.48 ± 0.4"}
